Records with an inconclusive call do not appear. Values without a mark were called inactive. Activity calls are given as the source filed them. The call rests on the fitted dose curve; in most records, active means well fitted curve in the direction sought with a large enough effect; inconclusive means small, poorly fitted or top-dose-only effect, or another doubt; inactive means no such curve, though single readings can be large; an effect the other way counts as inactive or inconclusive.

The source of these data is PubChem BioAssay (NCATS).

Test [1] can be described thus: qHTS of pediatric cancer cell lines to identify multiple opportunities for drug repurposing: Confirmatory screen for BT-37 cells (AID 1347117). Further: potency means the concentration at half of the fitted maximal effect.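 Further: viability measured after 48 h of compound exposure; nearly all actives have a fitted effect of over 55% in size.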 An outline of the steps:
(§1)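 Cells (500-1,000/well) rested 5 h, then received compounds for 48 h; metabolically active cells were measured by CellTiter-Glo luminescence. Final concentrations spanned up to 46 µM (MIPE, 11-point) or 0.59 nM-46 µM (NPC, 8-point) in primary screens, 11-point in follow-ups.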
In general terms: Quantitative high-throughput screening tests each substance at several concentrations.

A short description of test [2]: qHTS of pediatric cancer cell lines to identify multiple opportunities for drug repurposing: Confirmatory screen for TC32 cells (AID 1347118).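 Further: cells exposed to compound for 48 h before the read; nearly all actives have a fitted effect of over 65% in size.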 Further: potency means the concentration at half of the fitted maximal effect. The method in brief:
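Luminescent CellTiter-Glo read-out of metabolically active TC32 cells after 48 h compound exposure. Primary: MIPE 11-point, 0.78 nM–46 µM; NPC 8-point, 0.59 nM–46 µM. Confirmatory: 11-point dilutions.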

Test [3] in a line: qHTS of pediatric cancer cell lines to identify multiple opportunities for drug repurposing: Confirmatory screen for MG 63 (6-TG R) cells (AID 1347119). Further: nearly all actives have a fitted effect of over 55% in size. Further: potency means the concentration at half of the fitted maximal effect. The method in brief:
as §1

The nature of test [4]: qHTS of pediatric cancer cell lines to identify multiple opportunities for drug repurposing: Confirmatory screen for control Hh wild type fibroblast cells (AID 1347121). Further: nearly all actives have a fitted effect of over 70% in size. Further: potency means the concentration at half of the fitted maximal effect. An outline of the steps:
as §1

A short description of test [5]: qHTS of pediatric cancer cell lines to identify multiple opportunities for drug repurposing: Confirmatory screen for Rh41 cells (AID 1347123). Further: potency means the concentration at half of the fitted maximal effect; nearly all actives have a fitted effect of over 60% in size. An outline of the steps:
as §1

Test [6] can be described thus: qHTS of pediatric cancer cell lines to identify multiple opportunities for drug repurposing: Confirmatory screen for Rh18 cells (AID 1347125). Further: nearly all actives have a fitted effect of over 55% in size. Further: potency means the concentration at half of the fitted maximal effect. An outline of the steps:
as §1

Test [7] can be described thus: qHTS of pediatric cancer cell lines to identify multiple opportunities for drug repurposing: Confirmatory screen for Saos-2 cells (AID 1347127). Further: nearly all actives have a fitted effect of over 60% in size. Further: potency means the concentration at half of the fitted maximal effect. An outline of the steps: as §1
A short description of test [8]: qHTS of pediatric cancer cell lines to identify multiple opportunities for drug repurposing: Confirmatory screen for OHS-50 cells (AID 1347128).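 Further: compound exposure lasted 48 h at 37 degrees C; nearly all actives have a fitted effect of over 55% in size.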 Further: potency means the concentration at half of the fitted maximal effect. The method in brief: as §1
Test [9] in a line: qHTS of pediatric cancer cell lines to identify multiple opportunities for drug repurposing: Confirmatory screen for SK-N-SH cells (AID 1347129).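 Further: cells exposed to compound for 48 h before viability read; nearly all actives have a fitted effect of over 60% in size.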 Further: potency means the concentration at half of the fitted maximal effect. An outline of the steps: as §1
Test [10] in a line: qHTS of pediatric cancer cell lines to identify multiple opportunities for drug repurposing: Confirmatory screen for U-2 OS cells (AID 1347122). Further: nearly all actives have a fitted effect of over 65% in size. Further: potency means the concentration at half of the fitted maximal effect. The method in brief:
as §1

The nature of test [11]: qHTS of pediatric cancer cell lines to identify multiple opportunities for drug repurposing: Confirmatory screen for RD cells (AID 1347124).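 Further: cells exposed to compound for 48 h before viability readout; nearly all actives have a fitted effect of over 65% in size.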 Further: potency means the concentration at half of the fitted maximal effect. The method in brief:
as §1

The nature of test [12]: qHTS of pediatric cancer cell lines to identify multiple opportunities for drug repurposing: Confirmatory screen for Rh30 cells (AID 1347126). Further: nearly all actives have a fitted effect of over 55% in size. Further: potency means the concentration at half of the fitted maximal effect. An outline of the steps:
as §1

Test [13] concerns Zika virus NS2B-NS3 protease. Nature of the test: Primary screen GU AMC qHTS for Zika virus inhibitors (AID 1347154). Further: nearly all actives have a fitted effect of over 70% in size. Further: potency means the concentration at half of the fitted maximal effect. An outline of the steps: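 Fluorogenic AMC-substrate cleavage by noncovalent NS2B-NS3 protease complex (25 nM, pH 8.0 Tris buffer with Tween 20) followed for 15 minutes at room temperature (~20% conversion). Percent inhibition from ex340/em450 signal change, fitted by 4-parameter Hill equation.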

Test [14] has as its system Zika virus NS2B-NS3 protease (unlinked complex). Description: Primary screen GU Rhodamine qHTS for Zika virus inhibitors: Unlinked NS2B-NS3 protease assay (AID 1347159). Further: potency means the concentration at half of the fitted maximal effect; nearly all actives have a fitted effect of over 60% in size. The method in brief: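 Buffer 10 mM Tris-HCl pH 8.0, 0.01% Tween 20. Unlinked protease 25 nM; compound preincubation 15 min, RT, protected from light. Substrate Rhod110, 1.5 microM; ~15% conversion in 15 min.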

In test [15] the target is Furin (Homo sapiens) (UniProt P09958). Nature of the test: Furin counterscreen qHTS for Zika virus inhibitors (AID 1347149). Further: potency means the concentration at half of the fitted maximal effect; nearly all actives have a fitted effect of over 70% in size. The method in brief: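 Counterscreen measures cleavage of 2 microM BOC-RVRR-AMC, below its ~15 microM Km, by 5 nM full-length human furin at pH 7.0 after a 15-min compound preincubation. Inhibition derives from the 15-min fluorescence increase at 37C.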
Sequence of Furin (Homo sapiens) (P09958 whole entry, looked up): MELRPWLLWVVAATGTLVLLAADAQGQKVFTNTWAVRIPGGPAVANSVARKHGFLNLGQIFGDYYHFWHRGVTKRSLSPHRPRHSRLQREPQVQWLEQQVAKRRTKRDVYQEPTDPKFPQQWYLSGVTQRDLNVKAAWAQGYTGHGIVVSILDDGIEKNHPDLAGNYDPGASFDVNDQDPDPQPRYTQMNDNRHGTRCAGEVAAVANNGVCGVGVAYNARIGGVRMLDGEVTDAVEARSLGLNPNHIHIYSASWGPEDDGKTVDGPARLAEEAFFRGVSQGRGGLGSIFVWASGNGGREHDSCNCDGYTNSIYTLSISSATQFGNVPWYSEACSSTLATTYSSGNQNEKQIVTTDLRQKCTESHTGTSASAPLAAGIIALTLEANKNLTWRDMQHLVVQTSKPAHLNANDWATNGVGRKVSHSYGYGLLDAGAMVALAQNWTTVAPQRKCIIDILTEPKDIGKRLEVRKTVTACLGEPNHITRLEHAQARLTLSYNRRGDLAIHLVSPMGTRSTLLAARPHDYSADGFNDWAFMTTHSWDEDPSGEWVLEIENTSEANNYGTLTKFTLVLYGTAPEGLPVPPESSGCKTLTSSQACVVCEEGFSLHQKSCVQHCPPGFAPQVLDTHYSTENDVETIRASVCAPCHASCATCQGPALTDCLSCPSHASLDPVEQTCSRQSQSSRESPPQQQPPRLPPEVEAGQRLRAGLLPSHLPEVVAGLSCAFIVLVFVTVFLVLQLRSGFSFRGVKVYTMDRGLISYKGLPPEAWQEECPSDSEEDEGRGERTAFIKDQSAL
Background: The purpose of a counterscreen is to sort out artefacts and off-target activity.

Test [16] deals with Zika virus NS2B-NS3 protease (unlinked complex). Nature of the test: Confirmatory screen GU AMC qHTS for Zika virus inhibitors (AID 1347153).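 Further: enzyme at 25 nM with substrate at 10 µM below its Km of 18.3 µM; potency means the concentration at half of the fitted maximal effect; nearly all actives have a fitted effect of over 70% in size.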 The method in brief:
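Noncovalent NS2B hydrophilic domain/NS3 protease complex (25 nM) in 10 mM Tris-HCl pH 8.0, 0.01% Tween 20 was preincubated 15 min at room temperature with compounds. Then 10 µM AMC substrate (Km 18.3 µM) was added; fluorescence was read over 15 min and fitted to a 4-parameter Hill equation.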

Test [17] is described as follows: Confirmatory screen GU Rhodamine qHTS for Zika virus inhibitors qHTS (AID 1347157). An outline of the steps: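 Percent inhibition came from the 15-min rise in Rhodamine110 fluorescence (1.5 microM substrate, ~15% conversion), normalized to no-inhibitor and no-enzyme wells and Hill-fitted. Unlinked protease, 25 nM, pH 8.0 Tris buffer; compounds up to 114 microM, 15-min preincubation.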

The nature of test [18]: ZIKV-mCherry secondary qHTS for Zika virus inhibitors (AID 1347158). Further: top concentration of the series differs between compounds. The method in brief: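 Percent infection is the share of Hoechst-identified Vero nuclei with mCherry signal above 450 RFU (3 SD over negative controls). Cells were infected with recombinant ZIKV-mCherry at MOI 1 after compound addition and imaged 48–72 h later.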

`NC(=O)Nc1cc(-c2cccc(F)c2)sc1C(=O)N[C@H]1CCCNC1`: the Potency was 827 nM (active) in test [1]; 737 nM (active) in test [2]; 1040 nM (active) in test [3]; 20800 nM (active) in test [4]; 1470 nM (active) in test [5]; 6570 nM (active) in [6]. For the same molecule, the Potency in test [7] is 1650 nM (active); in [8] it was 737 nM (active); in test [9] it was 3720 nM (active).
`CCNC(=O)Nc1ccc2ncc(Nc3ccc(C)cc3)nc2n1`: the Potency result in test [1], in test [2], in test [3], in test [4], in test [10] and in [11] was “inactive” in each case. In addition, the Potency result in test [6], in test [12], in test [7], in test [8], in [9] and in test [13] was “inactive” throughout. Moreover, the Potency in [14] was 25100 nM (active).
In the case of `COCCn1c2c([n+](Cc3cnccn3)c1C)C(=O)c1ccccc1C2=O`, the Potency in test [1] was 82.7 nM (active); in test [2] it was 18.5 nM (active); in test [3], 73.7 nM (active); in [4], 261 nM (active); in test [10], 14.7 nM (active); in [5], 18.5 nM (active). Also, the Potency in test [11] is 26.1 nM (active); in [6], 14.7 nM (active); in test [7] it was 7.4 nM (active); in test [8] it was 5.2 nM (active); in test [9] it was 235 nM (active). In addition, the Potency result in test [12] and in test [13] was “inactive” throughout.
Take `O=C(Nc1cc(C(F)(F)F)cc(C(F)(F)F)c1)c1cc(Cl)ccc1O`: the Potency in test [1] is 1850 nM (active); in test [2] it was 2930 nM (active); in [3] it was 928 nM (active); in test [4], 2330 nM (active); in [6], 3690 nM (active); in [7] it was 1650 nM (active). Moreover, the Potency was 928 nM (active) in test [8]; 3720 nM (active) in test [9]; 55500 nM (active) in test [15]; 49400 nM (active) in test [16]; 4940 nM (active) in test [17]; 2820 nM (active) in test [14]. Also, in test [13], the Potency result was “inactive”.
For `C#Cc1cccc(Nc2ncnc3cc(OC)c(OCCCCCCC(=O)NO)cc23)c1`, the Potency in test [1] is 759 nM (active); in test [2], 676 nM (active); in [3] it was 851 nM (active); in test [4], 10700 nM (active); in [10], 1350 nM (active); in test [5], 1070 nM (active). The Potency in test [11] is 1200 nM (active); in [6], 1910 nM (active); in test [12], 2140 nM (active); in [7], 1350 nM (active); in [8], 2400 nM (active); in test [9], 2410 nM (active).
For `COc1cc2c(Oc3ccc(NC(=O)C4(C(=O)Nc5ccc(F)cc5)CC4)cc3F)ccnc2cc1OCCCN1CCOCC1`, the Potency is 10400 nM (active) in test [1]; 1850 nM (active) in test [2]; 7370 nM (active) in test [3]; 20800 nM (active) in test [4]; 8270 nM (active) in test [10]; 10400 nM (active) in test [11]. Besides, the Potency in test [6] is 7370 nM (active); in test [7], 4140 nM (active); in test [8], 3690 nM (active); in test [9], 1870 nM (active). Further, the Potency entry in test [13] was “inactive”.
Consider `CCN1CCN(Cc2ccc(-c3cc4c(N[C@H](C)c5ccccc5)ncnc4[nH]3)cc2)CC1`, for which the Potency was 2690 nM (active) in test [1]; 759 nM (active) in test [2]; 13500 nM (active) in [3]; 42700 nM (active) in [4]; 21400 nM (active) in test [11]; 33900 nM (active) in [6]. In addition, the Potency in test [12] was 15100 nM (active); in test [7], 4270 nM (active); in test [8], 4790 nM (active); in [9], 10800 nM (active); in test [15], 27800 nM (active); in [16], 49400 nM (active). Besides, the Potency in test [13] is 17100 nM (active).
As to `Cc1c(C)n(Cc2ccc(-c3ccccc3C(=O)O)cc2)c2ccc(C(=O)N[C@@H](C)c3ccc([N+](=O)[O-])cc3)cc12`, the Potency entry in test [1], in test [2], in test [3], in [4], in test [10] and in [11] was “inactive” each time. In addition, the Potency result in [6], in test [12], in test [7], in test [8], in test [9] and in test [18] was “inactive” each time. Besides, the Potency in test [5] is 9270 nM (active); in test [16], 21500 nM (active); in test [13] it was 19200 nM (active); in test [14], 2820 nM (active).
Regarding `C=CC(=O)Nc1cc2c(Nc3ccc(F)c(Cl)c3)ncnc2cc1C#CC(C)(C)N1CCN(C)CC1`, the Potency in [1] is 3020 nM (active); in [2] it was 3020 nM (active); in test [3] it was 4270 nM (active); in test [4], 19100 nM (active); in test [10], 4790 nM (active); in test [5], 2690 nM (active). Also, the Potency in [11] was 6030 nM (active); in test [6] it was 6030 nM (active); in test [12], 3800 nM (active); in test [7] it was 4270 nM (active); in test [8], 6030 nM (active); in test [9], 4290 nM (active).
For `CC(C)[C@H](C(=O)Nc1ccc(C(=O)NO)cc1)c1ccccc1`, the Potency in test [1] was 1040 nM (active); in test [2], 737 nM (active); in [3] it was 657 nM (active); in [10], 657 nM (active); in test [5], 1170 nM (active); in test [11], 1650 nM (active). Also, the Potency in test [6] is 827 nM (active); in [12] it was 2330 nM (active); in test [7], 1850 nM (active); in test [8], 2330 nM (active). Moreover, the Potency entry in [9] is “inactive”.
As to `Nc1ccccc1NC(=O)c1ccc(CNc2nccc(-c3cccnc3)n2)cc1`, the Potency result in [1], in test [2], in [3], in [4] and in test [13] was “inactive” throughout. For the same molecule, the Potency in test [11] is 1650 nM (active); in [6] it was 1170 nM (active); in test [12] it was 1650 nM (active).
For `O=C(O)c1ccc2cc(-c3ccc(O)c(C45CC6CC(CC(C6)C4)C5)c3)ccc2c1`, the Potency in test [1] was 1470 nM (active); in test [2], 585 nM (active); in [3] it was 585 nM (active); in [5], 3290 nM (active); in test [12], 104 nM (active); in test [7], 1310 nM (active). In test [8], the Potency is 2930 nM (active). For the same molecule, the Potency result in [4] and in [9] was “inactive” in each case.
